Hit rate of the full screen: of about 340,000 compounds, about 3,300 (0.97%) were called active.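 The calls were made as follows: active = mean activation above about 17%, with every replicate also reaching it (limit read from the data, passing the limit was not always enough); inconclusive = only one of the two conditions met; inactive = the rest.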 Only a selection was taken, and actives are over-represented in it overall.
What follows are compounds tested against Protein FosB (Mus musculus) (UniProt P13346) (assay: enhancers of mouse delta FosB DNA binding – biochemical, fluorescence polarization, TAMRA-CDK5 oligo, single point, primary screen (AID 493131;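 also: fluorescence polarization rise as delta FosB binds a TAMRA Cdk5 AP-1 oligo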)). Details: purified delta FosB, at 25 µM, hits give high values, percent of positive-control signal above neutral wells.
Sequence of Protein FosB (Mus musculus) (P13346 whole entry, looked up): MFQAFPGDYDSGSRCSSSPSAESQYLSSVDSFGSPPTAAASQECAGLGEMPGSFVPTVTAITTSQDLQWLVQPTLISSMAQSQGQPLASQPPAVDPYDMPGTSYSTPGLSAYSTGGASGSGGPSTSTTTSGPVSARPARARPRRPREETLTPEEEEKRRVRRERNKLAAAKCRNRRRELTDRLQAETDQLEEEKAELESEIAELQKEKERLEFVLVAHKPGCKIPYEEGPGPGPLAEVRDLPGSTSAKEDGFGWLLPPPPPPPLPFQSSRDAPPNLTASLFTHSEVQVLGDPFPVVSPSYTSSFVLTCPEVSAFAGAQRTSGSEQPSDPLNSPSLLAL

activation, inactive:
O=C(CN1CCN(S(=O)(=O)c2ccc(Cl)s2)CC1)N1CCCCC1 -6.89%
O=C(CN1CCN(S(=O)(=O)/C=C/c2ccccc2)CC1)NC(=O)NCc1ccco1 -9.92%
CC(=O)Nc1ccc(S(=O)(=O)N(C)c2nc3ccccc3nc2Cl)cc1 -7.23%
Cc1c(C#N)c2ncn(CC#N)c(=O)c2n1-c1ccccc1 -7.05%
CCn1c(/C=C/Nc2ccccc2)[n+](CC)c2ccc(C(=O)OCC(F)(F)F)cc21 -11.5%
COC(=O)c1cc(C(=O)N(Cc2ccccc2)c2ccccn2)cc([N+](=O)[O-])c1 -5.79%
CC(=O)Nc1ccc(S(=O)(=O)N2CCN(CCCOc3cc(C)ccc3C)CC2)cc1 0.131%
Cc1cc(C)cc(NC(=O)C(OC(=O)c2ccc(O)cc2)c2ccccc2)c1 (centres undefined) 6.84%
COc1ccc(NC(=O)c2ccc(C#CC(C)(C)O)cc2)cc1 -5.48%
COc1cc(-c2nnn(CC(=O)NCc3ccccc3)n2)cc(OC)c1OC -0.135%
O=C(O)c1cccnc1NC1CCCC1 1.59%
CCCCOc1ccc(NC(=O)CSCC(=O)OCC)cc1 -6.39%
Cc1ccc(C(=O)NNC(=O)c2ccc3c(c2)OCCO3)cc1 -13%
Cc1ccc(OCC(=O)Nc2ccccc2C(=O)NC2CC2)cc1 -7.85%
O=C(NCc1cccs1)c1cc(-c2ccccn2)nc2ccc(Br)cc12 2.96%
COc1ccc2c(CC(=O)Nc3nnc(C4CC4)s3)coc2c1 -0.902%
C#CCOCCOCCOCCNc1nc(N2CCN(C(=O)[C@H](Cc3ccc(O)cc3)n3cc(C(N)CC(C)C)nn3)CC2)nc(N2CCN(C(=O)[C@H](CCC(=O)O)n3cc(C(N)[C@H](C)CC)nn3)CC2)n1 (some centres undefined) 2.04%
N#Cc1c(/N=C/N2CCCC2)oc(-c2ccccc2)c1-c1ccccc1 -4.67%
O=C(Nc1ccc(N2CCCC2=O)cc1)c1cncc(Br)c1 -1.59%
COc1ccc(C)cc1NC(=O)CCCN1C(=O)NC(C)(C)C1=O 1.82%
O=C(CN1C(=O)c2cccc3cccc(c23)C1=O)N1CCCCC1 2.41%
O=C(COc1ccccc1)Nc1nonc1NC(=O)COc1ccccc1 1.39%
COc1ccc(C2NC(=O)c3ccccc3N2)cc1 (centres undefined) -0.293%
O=C(CSc1nnc(Cn2cnc3ccccc32)o1)c1ccccc1 -10.9%
C=CCC(NCc1ccco1)c1ccc(OC)cc1 (centres undefined) -0.535%
CCn1nc(C)c(NC(=O)/C=C/c2ccc(OC)c(COc3ccc(Br)cc3)c2)c1C 13.3%
C[C@@H](CN1CCC[C@H]1CN1C(N)=NC[C@@H]1Cc1ccccc1)N1C[C@@H](Cc2ccccc2)N(CCCC2CCCC2)C1=N -7.85%
CSc1nc2c(c(=O)[nH]1)C(c1cccc(Cl)c1Cl)CC(=O)N2 (centres undefined) -2.19%
CCOc1cc(CO)ccc1OCC(=O)N1CCCCC1 -0.227%
CN(C)C(=O)CSc1n[nH]c(-c2ccco2)n1 7.7%
C/C=C(\C)C(=O)N1CC2(CC(c3cccc(NC(=O)CCCCC)c3)=NO2)C[C@@H]1C(N)=O (some centres undefined) -1.2%
COc1cccc2c1C(=O)c1c(O)c3c(c(O)c1C2=O)CC(O)(C(C)=NNC(=O)c1ccc(Cl)c(Cl)c1)CC3OC1CC(N)C(O)C(C)O1 (centres undefined) -409%
O=C(c1ccc(NS(=O)(=O)c2ccc3[nH]c(=O)[nH]c3c2)cc1)N1CCCCC1 -5.69%
COC(=O)c1ccc(S(=O)(=O)N2CCc3ccccc3C2)cc1 -1.34%
Cn1c(=O)n(C)c2cc(/C=N/NC(=O)c3cccc(Br)c3)ccc21 10.7%
O=C(NCc1ccc2c(c1)OCO2)c1cc([N+](=O)[O-])ccc1N1CCOCC1 5.71%
O=C(COc1ccccc1Cl)Nc1ccccc1C(=O)NC1CC1 -11.8%
O=C(O)C1C2C=CC(O2)C1C(=O)Nc1ccccn1 (centres undefined) 2.08%
CCn1cc(CN2CCC(C(=O)Nc3cccc(-c4cccc(Cl)c4)c3)CC2)c(C)n1 -5.85%
COc1ccc(N(CC(=O)N/N=C/c2cccc3c2OCCO3)S(=O)(=O)c2ccc(NC(C)=O)cc2)cc1 -0.26%
CC(NC(=O)c1cccc(S(=O)(=O)N2CCc3ccccc3C2)c1)c1ccco1 (centres undefined) 7.07%
COc1ccc(C)cc1NC(=O)CSc1cccc[n+]1[O-] 6.31%
COc1ccc2c(c1)c1nc3n(c(=O)c1n2CC(=O)Nc1ccccc1)CCS3 2.33%
CSCCC(NC(=O)COc1ccccc1)C(=O)N(C)CC(=O)Nc1ccc(C)cc1 (centres undefined) -10.6%
Cn1nnc(NC(=S)NC(=O)c2ccccc2)n1 -9.58%
CC(Oc1cc2oc(=O)c3c(c2cc1Cl)CCCC3)C(=O)NCc1ccncc1 (centres undefined) -1.99%
Cc1c[n+]([O-])ccc1[N+](=O)[O-] 1.75%
Cc1ccc(NNC(=O)c2cccs2)cc1Cl -4.02%
N#Cc1ccccc1S(=O)(=O)N1CCN(C(=O)c2cc(-c3ccccc3)nn2-c2ccccc2)CC1 1.25%
CCOc1ccc(NC(=O)CSc2ncnc3c2sc2ccccc23)cc1 -0.561%
O=C(COc1ccccc1)Nc1ccc(F)cc1 -2.09%
COC(=O)CNC(=O)c1ccc(OC2CCN(C(=O)C3CC3)CC2)cc1 4.73%
Cc1cc(NC(=O)CSc2nnc(-c3ccco3)n2N)no1 2.33%
COc1ccc(-c2cc(=O)oc3cc(OC(C)C(=O)NCC4CCC(C(=O)O)CC4)ccc23)cc1 (centres undefined) 2.8%
CC(=O)Nc1ccc(NC(=O)COc2ccc(-c3ccccc3)cc2)cc1 14.5%
Cc1ccccc1Nc1nc(N)nc(COC(=O)CCC(=O)c2ccc(F)cc2)n1 -1.04%
CCOc1cc2ccccc2cc1C(=O)Nc1ccccn1 -0.935%
O=C(CN(C(=O)CCC(=O)Nc1nccs1)c1ccc(F)cc1)NCc1ccc2c(c1)OCO2 6.39%
COc1ccccc1N1CCN(C(=O)c2cc(=O)c3cc(C)cc(C)c3o2)CC1 -12.4%
Cc1cccc([C@@H]2[C@@H]3C(=O)N(Cc4ccccc4)C(=O)[C@@H]3[C@]3(Cc4ccc(Cl)cc4)C(=O)N(c4cccc(Cl)c4)C(=O)N23)c1 -7.94%
Cc1oc(-c2cccc(Cl)c2)[n+]([O-])c1C 7.9%
CC(C)Cn1c(N)c(C(=O)COC(=O)CN2C(=O)C3CC=CCC3C2=O)c(=O)n(C)c1=O (centres undefined) -11.5%
CSc1ncccc1C(=O)Nc1ccc2c(c1)OCO2 -5.35%
Cc1nc(-c2ccc(Cl)cc2)sc1C1(C)CC(c2ccc(Br)cc2)=NO1 (centres undefined) -6.82%
Cc1nnc(NC(=O)c2ccc3nccnc3c2)s1 1.3%
O=C(COC(=O)c1cnccn1)Nc1cccc2ccccc12 -2.31%
CNC(=O)C1CC(=O)N(c2ccc(OCC(=O)Nc3ccccc3C)cc2)C1 (centres undefined) 5.55%

activation, active:
COC(=O)c1sc2ncccc2c1OCc1ccc(Cl)cc1Cl 17%
Cc1ccc(C)c(NC(=O)C(OC(=O)c2ccc(C)s2)c2ccccc2)c1 (centres undefined) 23.6%
COc1ccc2c(c1)c(=Cc1ccc(N(C)C)cc1)c1cc(-c3ccccc3)[n+](C)n12 126%
CCOc1ccc2nc(N(CCN(C)C)C(=O)c3ccc4ccccc4c3)sc2c1 18.5%
NC(N)=Nc1nc2ccc(Br)cc2c(=O)[nH]1 42.4%
CCN1CCN(c2cc3nc(C)n(Cc4ccccc4)c(=O)c3cc2NC(=O)c2ccccc2F)CC1 27.5%
COc1ccc(-c2cc3n(n2)CCc2nc4ccccc4n2-3)cc1 18.1%
COc1ccc(Br)cc1C(=O)NC(=S)Nc1cc(-c2nc3ccccc3[nH]2)ccc1C 30.2%
COc1ccc(C(=O)Nc2c(N)nc(SCC(=O)Nc3ccc(C(C)=O)cc3)[nH]c2=O)cc1 22%
O=C(Cc1nc2ccccc2[nH]c1=O)c1ccc(Cl)cc1 25%
COc1ccc(CC(=O)Nc2ccc(C(=O)NC(C)(C)C)cc2)cc1 35.1%
COc1cccc(NC(=O)Cn2c3ccc(F)cc3c3nc4n(c(=O)c32)CCS4)c1 20.4%
O=C(Cn1cnc2c(nnn2Cc2ccc(F)cc2)c1=O)NCc1ccc2c(c1)OCO2 17.6%
N#Cc1c(N)nc2c3c(sc(=N)c2c1N)NC(=O)CC3c1ccccc1Cl (centres undefined) 57.2%
CC(Sc1nc(-c2ccccc2)cc(C(F)(F)F)n1)C(=O)Nc1ccc2c(c1)OCO2 (centres undefined) 30.4%
Cn1c(=O)oc2cc(S(=O)(=O)N3CCC(C(=O)Nc4ccc(OC(F)(F)F)cc4)CC3)ccc21 32.2%
COc1ccc(NS(=O)(=O)c2ccc(NC(=O)c3ccc(N(C)S(C)(=O)=O)cc3)cc2)cc1 43.3%

Source: PubChem BioAssay AID493131 (Broad Institute, 2011)
